These compounds were tested on Vero E6 infected with SARS-CoV-2 (assay: morphology score (similarity to uninfected cells); higher = more like uninfected cells). Details: 24 h.

SMILES	morphology score
CN1CCC(c2c[nH]c3ccc(O)cc23)CC1 (10 µM)	0.214
Clc1cccc2c1CN(C1=NCCN1)C2 (10 µM)	0.132
CN(C)c1ccc2nc3ccc(=[N+](C)C)cc-3sc2c1 [methylene-blue] (0.833333 µM)	0.152
COc1c(C)c2c(c(O)c1C/C=C(\C)CCC(=O)OCCN1CCOCC1)C(=O)OC2 [mycophenolate-mofetil] (10 µM)	-0.124
COC(=O)[C@H](CC(C)C)NC(=O)c1ccc(NC[C@@H](N)CS)cc1-c1cccc2ccccc12 (10 µM)	-0.445
CN(C)CCCC(=O)Nc1ccc(C(=O)Nc2cccc(Nc3ncc(Cl)c(-c4c[nH]c5ccccc45)n3)c2)cc1 (10 µM)	0.132
COc1ccc(-c2ccc3ncc4c(c3c2)n(-c2ccc(N3CCNCC3)c(C(F)(F)F)c2)c(=O)n4C)cn1 (0.833333 µM)	0.115
CC(C)C(N)=O [isobutyramide] (10 µM)	0.073
CC(C)(C)c1ccc(C(O)CCCN2CCC(C(O)(c3ccccc3)c3ccccc3)CC2)cc1 (centres undefined) [terfenadine] (10 µM)	0.133
NCCCCN=C(N)N [agmatine] (10 µM)	0.0302
Oc1cc(O)c(Cl)cn1 [gimeracil] (10 µM)	0.103
CC(C)(C(=O)O)c1ccc(C(=O)CCCN2CCC(OC(c3ccccc3)c3ccccc3)CC2)cc1 [carebastine] (10 µM)	0.0702
N#Cc1ccccc1OCC(O)CNCCNC(=O)Nc1ccccc1 (centres undefined) (10 µM)	-0.0291
CC(C)Oc1ccc2c(=O)c3cc(C(=O)O)ccc3oc2c1 (10 µM)	0.0971

From the supplement of paper PMC13380429
